Test results taken from PubChem BioAssay (EPA / NIEHS).
The source made the active and inactive calls. Rule for the calls: active = hit-call score of the fitted dose curve at least 0.9, where 1 is the maximum; inactive = score below 0.9.

Assay: ATG_CMV_CIS: Attagene CIS-FACTORIAL HepG2 Assay for human CMV (Internal Marker) (AID 2282928);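 note: endpoint acts as a background internal control marker rather than a target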
Details: HepG2 CMV promoter reporter, transcription factor profiling; actives raise or lower the signal
Procedure: ATG_CIS is a cell-based, multiplexed-readout assay that uses HepG2, a human liver cell line, with measurements taken at 24 hours after chemical dosing in a 24-well plate.ATG_CMV_CIS is one of 52 assay component(s) measured or calculated from the ATG_CIS assay. It is designed to make measurements of mRNA induction, a form of inducible reporter, as detected with fluorescence intensity signals by Reverse transcription polymerase chain reaction (RT-PCR) and Capillary electrophoresis technology.Data from the assay component ATG_CMV_CIS was analyzed into 1 assay endpoint. This assay endpoint, ATG_CMV_CIS, was analyzed with bidirectional fitting relative to DMSO as the negative control and baseline of activity. Using a type of inducible reporter, measures of mRNA for gain or loss-of-signal activity can be used to understand the background control at the transcription factor-level as they relate to the gene . Furthermore, this assay endpoint can be referred to as a secondary readout, because this assay has produced multiple assay endpoints where this one serves a background control function. To generalize the intended target to other relatable targets, this assay endpoint is annotated to the background measurement intended target family, where the subfamily is internal marker.
Human liver HepG2 cells are transiently transfected with multiple reporter transcription units (MRTUs) in 6-well plates using FuGene 6 reagent (Roche; 3 ml FuGene/1 mg DNA). The MRTU constructs are regulated by a cis-regulating element (promoter). […] A major difference between the CIS and TRANS system is that in CIS activities of endogenous TFs are measured, whereas the TRANS assay evaluates changes in activities of exogenous, chimeric NR-Gal4 proteins. […] At the end of 24 hour incubation, total RNA was isolated using TriZol reagent (Invitrogen). The isolated RNA is then reverse-transcribed using oligo(dT) primer and Mo-MLV reverse transcriptase (Invitrogen) with DNAse I (Ambion) treatment for 30 min. The one-tenth of the produced cDNA was amplified by PCR using Taq DNA polymerase (Invitrogen) and two reporter sequence-specific primers. The PCR products were fluorescently labeled by primer extension with 6-arboxyfluorescein (6-FAM) 5'-labeled reporter sequence-specific primer (2 min at 95 C, 20 s at 68 C and 10 min at 72 C) and these products were digested with 5U of HpaI (New England Biolabs) for 2h at 37 C. The fragments were purified using Qiaquick PCR columns (Qiagen), analyzed on an ABI 3130xL genetic analyzer (Applied Biosystems) with peak positions identified by using a set of X-rhodamine (ROX)-labeled MapMarker1000 molecular weight standards (BioVentures). The raw capillary electrophoresis data was processed using Attagraph software (Attagene).

AC50, active:
C[C@H]1O[C@@H](O[C@H]2[C@@H](O)C[C@H](O[C@H]3[C@@H](O)C[C@H](O[C@H]4CC[C@@]5(C)[C@H](CC[C@@H]6[C@@H]5C[C@@H](O)[C@]5(C)[C@@H](C7=CC(=O)OC7)CC[C@]65O)C4)O[C@@H]3C)O[C@@H]2C)C[C@H](O)[C@@H]1O 2.56 µM
CC1(C)C2=CCCC(C)(C)[C@]23CC[C@H]1C3 112 µM
O=[N+]([O-])c1ccc(O)cc1C(F)(F)F 100 µM
COC(=O)Nc1ccc(Cl)c(Cl)c1 24 µM

outcome, inactive:
CC1(C)C(=O)N(Cl)C(=O)N1Br
OC[C@H]1O[C@@H]2O[C@H]3[C@H](O)[C@@H](O)[C@@H](O[C@H]4[C@H](O)[C@@H](O)[C@@H](O[C@H]5[C@H](O)[C@@H](O)[C@@H](O[C@H]6[C@H](O)[C@@H](O)[C@@H](O[C@H]7[C@H](O)[C@@H](O)[C@@H](O[C@H]8[C@H](O)[C@@H](O)[C@@H](O[C@H]9[C@H](O)[C@@H](O)[C@@H](O[C@H]1[C@H](O)[C@H]2O)O[C@@H]9CO)O[C@@H]8CO)O[C@@H]7CO)O[C@@H]6CO)O[C@@H]5CO)O[C@@H]4CO)O[C@@H]3CO
NC(=S)NNC(N)=S
CCC(C)c1cc([N+](=O)[O-])cc([N+](=O)[O-])c1OC(=O)OC(C)C (stereo not given)
C=CCCCCCCCCCC
CCCCCCCCN1CCCC1=O
O=C(O)CNc1ccccc1
CCc1cc(Cc2cc(CC)cc(C(C)(C)C)c2O)c(O)c(C(C)(C)C)c1
CC(C)(C)c1ccc(C(=O)O)cc1
c1ccc(CN(Cc2ccccc2)Cc2ccccc2)cc1
CC(C)=CCCC(C)CCOC=O (stereo not given)
CC(C)(CO)[C@@H](O)C(=O)NCCC(=O)O
CC=CC=CCOC(=O)C(C)C
CCCCC(CC)COC(C)=O (stereo not given)
[Cl][Au]([Cl])[Cl]
COCCc1ccc(OCC(O)CNC(C)C)cc1 (stereo not given)
C[N+](C)(C)CCCCCC[N+](C)(C)C
O=P(O)(O)O
O=C1OC(=O)c2c(Br)c(Br)c(Br)c(Br)c21
ClC(c1ccccc1)(c1ccccc1)c1ccccc1
CC(=O)OCCCc1ccccc1
CCCCCCCCCCCC(=O)OCC(O)CO (stereo not given)
COC(CC(C)CCCC(C)(C)O)OC (stereo not given)
Cc1ccc(C)o1
COC(=O)C=C(C)CCC=C(C)C
COc1cc(C(C)C)ccc1C
CCCCC1CCC(O)CC1 (stereo not given)
C[C@H]1C[C@@H](O)CC(C)(C)C1
CN(C)c1ccncc1
CC=Cc1ccc(OC)c(OC)c1
Nc1ccccc1[N+](=O)[O-]
CCCC[O][Al]([O]CCCC)[O]CCCC
CCCCCCOC(=O)C(C)C
c1ccc(Oc2ccccc2)cc1
CCCC(=O)C(CC)Sc1ccoc1C (stereo not given)
N#Cc1ccc(CC(=O)c2cccc(C(F)(F)F)c2)cc1
